Assay results published in the supplement of paper PMC6992640.

Key:
Experiment in all cases: cell viability of combination (% of vehicle); higher = less cytotoxic
Conditions in all cases: 1 µM; 72 h; partner dose: 10 nM
[1] = system: HCI01 (cells of a triple-negative basal-like breast cancer xenograft)
Experimental: (§1)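 PDX cells were treated for 72 h with each drug at 1 µM plus carfilzomib (10 nM; 100 nM for WHIM2). Luciferase viability is expressed as percent of vehicle.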

[2] = system: UCD52 (cells of a triple-negative basal-like breast cancer xenograft)
Experimental: as §1

[3] = system: WHIM30 (cells of a triple-negative basal-like breast cancer xenograft)
Experimental: as §1

Row | SMILES | cell viability of combination [1] | cell viability of combination [2] | cell viability of combination [3]
1 | CN1CCN(CCCN2c3ccccc3Sc3ccc(C(F)(F)F)cc32)CC1.Cl.Cl [Trifluoperazine 2HCl] + CC(C)C[C@H](NC(=O)[C@H](CCc1ccccc1)NC(=O)CN1CCOCC1)C(=O)N[C@@H](Cc1ccccc1)C(=O)N[C@@H](CC(C)C)C(=O)[C@@]1(C)CO1 [Carfilzomib] | 76.2 | 59.5 | 16.7
2 | COC(=O)C12CCC(C)(C)CC1C1C(=O)C=C3C4(C)C=C(C#N)C(=O)C(C)(C)C4CCC3(C)C1(C)CC2 (stereo unspecified) [Bardoxolone methyl] + CC(C)C[C@H](NC(=O)[C@H](CCc1ccccc1)NC(=O)CN1CCOCC1)C(=O)N[C@@H](Cc1ccccc1)C(=O)N[C@@H](CC(C)C)C(=O)[C@@]1(C)CO1 [Carfilzomib] | 158 | 28.1 | 
3 | CCCCCCCCOc1ccccc1C(=O)Nc1ccc(C(=O)OCC[N+](C)(CC)CC)cc1.[Br-] [Otilonium Bromide] + CC(C)C[C@H](NC(=O)[C@H](CCc1ccccc1)NC(=O)CN1CCOCC1)C(=O)N[C@@H](Cc1ccccc1)C(=O)N[C@@H](CC(C)C)C(=O)[C@@]1(C)CO1 [Carfilzomib] | 81.5 | 67 | 17.7
4 | CCN(CC)CCNC(=O)c1c(C)[nH]c(C=C2C(=O)Nc3ccc(F)cc32)c1C [Sunitinib] + CC(C)C[C@H](NC(=O)[C@H](CCc1ccccc1)NC(=O)CN1CCOCC1)C(=O)N[C@@H](Cc1ccccc1)C(=O)N[C@@H](CC(C)C)C(=O)[C@@]1(C)CO1 [Carfilzomib] | 66 | 59.3 | 
5 | C=CC(=O)Nc1cc(Nc2nccc(-c3cn(C)c4ccccc34)n2)c(OC)cc1N(C)CCN(C)C + CC(C)C[C@H](NC(=O)[C@H](CCc1ccccc1)NC(=O)CN1CCOCC1)C(=O)N[C@@H](Cc1ccccc1)C(=O)N[C@@H](CC(C)C)C(=O)[C@@]1(C)CO1 [Carfilzomib] | 59.8 | 53.7 | 
6 | [O-]n1ccccc1=S.[O-]n1ccccc1=S.[Zn+2] [Zinc Pyrithione] + CC(C)C[C@H](NC(=O)[C@H](CCc1ccccc1)NC(=O)CN1CCOCC1)C(=O)N[C@@H](Cc1ccccc1)C(=O)N[C@@H](CC(C)C)C(=O)[C@@]1(C)CO1 [Carfilzomib] | 68.3 | 42.8 | 13.4
7 | Clc1ccc(COC(Cn2ccnc2)c2ccc(Cl)cc2Cl)cc1.O=[N+]([O-])O (stereo unspecified) [Econazole nitrate] + CC(C)C[C@H](NC(=O)[C@H](CCc1ccccc1)NC(=O)CN1CCOCC1)C(=O)N[C@@H](Cc1ccccc1)C(=O)N[C@@H](CC(C)C)C(=O)[C@@]1(C)CO1 [Carfilzomib] | 89.1 | 59.8 | 
8 | Cc1cc(Nc2ncc(Cl)c(Nc3ccccc3S(=O)(=O)C(C)C)n2)c(OC(C)C)cc1C1CCNCC1 + CC(C)C[C@H](NC(=O)[C@H](CCc1ccccc1)NC(=O)CN1CCOCC1)C(=O)N[C@@H](Cc1ccccc1)C(=O)N[C@@H](CC(C)C)C(=O)[C@@]1(C)CO1 [Carfilzomib] | 81.5 | 31.4 | 7.66
9 | CC(C)c1nc(CN(C)C(=O)NC(C(=O)NC(Cc2ccccc2)CC(O)C(Cc2ccccc2)NC(=O)OCc2cncs2)C(C)C)cs1 (stereo unspecified) [Ritonavir] + CC(C)C[C@H](NC(=O)[C@H](CCc1ccccc1)NC(=O)CN1CCOCC1)C(=O)N[C@@H](Cc1ccccc1)C(=O)N[C@@H](CC(C)C)C(=O)[C@@]1(C)CO1 [Carfilzomib] | 73 | 65.6 | 27.3
10 | Cl.OC(c1cc(C(F)(F)F)nc2c(C(F)(F)F)cccc12)C1CCCCN1 (stereo unspecified) [Mefloquine hydrochloride] + CC(C)C[C@H](NC(=O)[C@H](CCc1ccccc1)NC(=O)CN1CCOCC1)C(=O)N[C@@H](Cc1ccccc1)C(=O)N[C@@H](CC(C)C)C(=O)[C@@]1(C)CO1 [Carfilzomib] | 82.9 | 51.6 | 20.3
11 | Cl.Cl.O=C1c2c(O)ccc(O)c2C(=O)c2c(NCCNCCO)ccc(NCCNCCO)c21 [Mitoxantrone HCl] + CC(C)C[C@H](NC(=O)[C@H](CCc1ccccc1)NC(=O)CN1CCOCC1)C(=O)N[C@@H](Cc1ccccc1)C(=O)N[C@@H](CC(C)C)C(=O)[C@@]1(C)CO1 [Carfilzomib] | 74.1 | 30 | 
12 | CNC(=O)c1cc(Oc2ccc(NC(=O)Nc3ccc(Cl)c(C(F)(F)F)c3)cc2)ccn1 [Sorafenib] + CC(C)C[C@H](NC(=O)[C@H](CCc1ccccc1)NC(=O)CN1CCOCC1)C(=O)N[C@@H](Cc1ccccc1)C(=O)N[C@@H](CC(C)C)C(=O)[C@@]1(C)CO1 [Carfilzomib] | 69 | 49 | 
13 | CNCCC(Oc1ccc(C(F)(F)F)cc1)c1ccccc1.Cl (stereo unspecified) [Fluoxetine HCl] + CC(C)C[C@H](NC(=O)[C@H](CCc1ccccc1)NC(=O)CN1CCOCC1)C(=O)N[C@@H](Cc1ccccc1)C(=O)N[C@@H](CC(C)C)C(=O)[C@@]1(C)CO1 [Carfilzomib] | 72.4 | 52.6 | 16.3
14 | Nc1ccc2cc3ccc([NH3+])cc3nc2c1.Nc1ccc2cc3ccc([NH3+])cc3nc2c1.O=S(=O)([O-])[O-] [Proflavine Hemisulfate] + CC(C)C[C@H](NC(=O)[C@H](CCc1ccccc1)NC(=O)CN1CCOCC1)C(=O)N[C@@H](Cc1ccccc1)C(=O)N[C@@H](CC(C)C)C(=O)[C@@]1(C)CO1 [Carfilzomib] | 78 | 94 | 11.2
15 | CC(O)C(=O)O.CCOc1ccc2nc3cc(N)ccc3c(N)c2c1.O [Ethacridine lactate monohydrate] + CC(C)C[C@H](NC(=O)[C@H](CCc1ccccc1)NC(=O)CN1CCOCC1)C(=O)N[C@@H](Cc1ccccc1)C(=O)N[C@@H](CC(C)C)C(=O)[C@@]1(C)CO1 [Carfilzomib] | 74.3 | 66.7 | 
16 | CCCCc1oc2ccc(NS(C)(=O)=O)cc2c1C(=O)c1ccc(OCCCN(CCCC)CCCC)cc1 [Dronedarone] + CC(C)C[C@H](NC(=O)[C@H](CCc1ccccc1)NC(=O)CN1CCOCC1)C(=O)N[C@@H](Cc1ccccc1)C(=O)N[C@@H](CC(C)C)C(=O)[C@@]1(C)CO1 [Carfilzomib] | 76.1 | 59.3 | 
17 | C#Cc1cccc(Nc2ncnc3cc(OCCOC)c(OCCOC)cc23)c1 [Erlotinib] + CC(C)C[C@H](NC(=O)[C@H](CCc1ccccc1)NC(=O)CN1CCOCC1)C(=O)N[C@@H](Cc1ccccc1)C(=O)N[C@@H](CC(C)C)C(=O)[C@@]1(C)CO1 [Carfilzomib] | 66.8 | 49.1 | 
18 | COC(=O)c1ccc2c(c1)NC(=O)C2=C(Nc1ccc(N(C)C(=O)CN2CCN(C)CC2)cc1)c1ccccc1 [Nintedanib (BIBF 1120)] + CC(C)C[C@H](NC(=O)[C@H](CCc1ccccc1)NC(=O)CN1CCOCC1)C(=O)N[C@@H](Cc1ccccc1)C(=O)N[C@@H](CC(C)C)C(=O)[C@@]1(C)CO1 [Carfilzomib] | 76.4 | 37.5 | 
19 | CN(C)CCOc1ccc(C(=C(CCCl)c2ccccc2)c2ccccc2)cc1.O=C(O)CC(O)(CC(=O)O)C(=O)O [Toremifene Citrate] + CC(C)C[C@H](NC(=O)[C@H](CCc1ccccc1)NC(=O)CN1CCOCC1)C(=O)N[C@@H](Cc1ccccc1)C(=O)N[C@@H](CC(C)C)C(=O)[C@@]1(C)CO1 [Carfilzomib] | 103 | 70.2 | 
